According to PubChem BioAssay (NCATS):
Inconclusive results are not listed. Values without a mark were called inactive. The source made the active and inactive calls. Calls follow the shape of the dose curve; as a rule, active = well fitted curve in the direction sought with a large enough effect; inconclusive = small, poorly fitted or top-dose-only effect, or another doubt; inactive = no such curve, though single readings can be large; an effect the other way counts as inactive or inconclusive.

system: Zika virus NS2B-NS3 protease (linked construct); assay: 384 well plate NINDS Rhodamine confirmatory qHTS for Zika virus inhibitors (AID 1347164); settings: rhodamine-110 peptide substrate fluorescence; series mostly up to 1 mM; activity change, negative = inhibition: at the top concentration;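 also: fluorescence from protease cleavage of Ac-LKRR-rhodamine 110 substrate; potency is read from the fitted curve at half-maximal effect; nearly all actives have a fitted effect of over 65% in size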
Summary of the method: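 Linked NS2B-NS3 protease (final 5, 30 or 60 nM) preincubated ~15 minutes with compounds, then 10 microM Ac-LKRR-Rhodamine 110 added. Fluorescence (485/538 nm) read after 25 minutes at room temperature, normalized to no-enzyme and no-inhibitor controls.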

Row | SMILES | Potency
1 | O=S(=O)(O)c1ccc2cc(N=Nc3cc(S(=O)(=O)O)c4cccnc4c3O)ccc2c1 | 0.562 µM (active)
2 | O=C(Nc1ccccc1)Nc1ccc(-c2ccc(C(=O)[C@H]3CCC[C@H]3C(=O)O)cc2)cc1 | 14.1 µM (active)
3 | N#CC(c1ccc(Cl)cc1)c1c(Cl)cc(-n2ncc(=O)[nH]c2=O)cc1Cl (stereo not drawn) | 35.5 µM (active)
4 | O=C(O)Cc1cccc(OCCCN(Cc2cccc(C(F)(F)F)c2Cl)CC(c2ccccc2)c2ccccc2)c1 | 28.2 µM (active)

system: not listed separately; assay: Vero cells viability qHTS for Zika virus inhibitors (AID 1347167); settings: cytotoxicity counter-screen (Zika); series mostly up to 45.9 µM; activity change, negative = cytotoxicity: at the top concentration; also: % is scaled to controls: 0 for no effect and ±100 for the full control effect
Summary of the method: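 qHTS titration; 24-48 h compound exposure, 37 degrees C/5% CO2; DMEM, 4% FBS; CellTiter Glo ATP luminescence.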

Row | SMILES | activity change, negative = cytotoxicity [%]
5 | O=S(=O)(O)c1ccc2cc(N=Nc3cc(S(=O)(=O)O)c4cccnc4c3O)ccc2c1 | -6.48
6 | O=C(Nc1ccccc1)Nc1ccc(-c2ccc(C(=O)[C@H]3CCC[C@H]3C(=O)O)cc2)cc1 | -2.09
7 | C[C@H]1COC2=C1C(=O)C(=O)c1c2ccc2c1CCCC2(C)C | -0.998
8 | N#CC(c1ccc(Cl)cc1)c1c(Cl)cc(-n2ncc(=O)[nH]c2=O)cc1Cl (stereo not drawn) | -12.4
